Laboratory results: PubChem BioAssay
Unmarked numbers belong to inactive results. The source made the active and inactive calls. No stated cut-off is given here; in the data, active means fold change permeability below about 0.7 or above about 1.3; inactive means in between.

Assay: modulators of brain endothelial barrier permeability, primary screen, cell-based, FITC-avidin fluorescence, HTS (AID 1963498); further: test concentration not given here
Conditions: actives lie on both sides

Structure (SMILES)	fold change permeability
Clc1ccccc1C(c1ccccc1)(c1ccccc1)n1ccnc1	1.2
O=C(/C=C/c1ccc(O)c(O)c1)OCCc1ccccc1	1
CCCCS(=N)(=O)CC[C@H](N)C(=O)O (stereo not given in full)	0.9
NC(=O)N1c2ccccc2C=Cc2ccccc21	1.1
C[N+](C)(C)CCOC(N)=O	0.9
Oc1ccccc1O	0.9
Nc1ccc(S(=O)(=O)Nc2ccnn2-c2ccccc2)cc1	1.2
O=C(O)c1cc(=O)c2c(Cl)cc(Cl)cc2[nH]1	1.1
CCCCCCCCCCCCCCCCCCc1ccc(C(=O)/C=C/C(=O)O)cc1	1.2
COc1ccc2cccc(CCNC(C)=O)c2c1	0.8
Cc1[nH]c(=O)c(C#N)cc1-c1ccncc1	0.8
CSc1c(C)c(SC)n2ccncc12	1.3 (active)
O=C1Nc2ccc(Cl)cc2[C@@](C#CC2CC2)(C(F)(F)F)O1	1.2
CC[C@@]1(O)C(=O)OCc2c1cc1n(c2=O)Cc2cc3c(CN(C)C)c(O)ccc3nc2-1	1
Cc1cc(C(C)(C)C)c(O)c(C)c1CC1=NCCN1	0.8
CCC(C)N(C)C(=O)c1cc2ccccc2c(-c2ccccc2Cl)n1 (stereo not given)	0.9
CN1CCN(c2nc3cc(C(F)(F)F)ccc3n3cccc23)CC1	1.7 (active)
CSC(N)=NCCC[C@H](N)C(=O)O	0.7 (active)
Cc1ccc(C2Nc3ccccc3C(=O)N2c2ccccc2)s1 (stereo not given)	1.3 (active)
Cc1c(Cl)cccc1Nc1ncccc1C(=O)O	1.1
CN(C)CCC(c1ccc(Cl)cc1)c1ccccn1 (stereo not given)	1.1
O=c1c(-c2ccc(O)cc2)coc2cc(O)cc(O)c12	0.8
C[C@]12CC[C@@H]3c4ccc(O)cc4CC[C@H]3[C@@H]1CCC2=O	0.9
COc1ccc(S(=O)(=O)Nc2c(C)cc(C)cc2C)cc1	1.4 (active)
N#Cc1cc2nc(O)c(O)nc2cc1[N+](=O)[O-]	1.2
CCC(=O)NS(=O)(=O)c1ccc(-c2c(-c3ccccc3)noc2C)cc1	0.9
CN1C2CCC1CC(OC(=O)C(O)c1ccccc1)C2 (stereo not given)	1.1

Structure (SMILES)	fold change permeability
Fc1ccc(NC(=S)NCCCn2ccnc2)c(F)c1	0.9
Cc1scc2c1N(C(=O)CN1CCN(C)CC1)c1ccccc1NC2=O	0.8
CCCc1c(OCCCOc2ccc(OCC(=O)O)cc2)ccc(C(C)=O)c1O	1.3 (active)
C[N+](C)(C)CC=O	1.1
CCc1ccc2c(-c3cccc(Cl)c3)nc(=O)n(CC)c2n1	1.5 (active)
O=C(S)S	1.4 (active)
O=C(Nc1ccccc1C(=O)NC1CCCCNC1=O)c1cc2ccccc2s1 (stereo not given)	1.9 (active)
NCCCCCCCCCCN	0.9
C#CCN(C)CCCOc1ccc(Cl)cc1Cl	1.3 (active)
NCc1c[nH]c(=S)n1[C@H]1CCc2c(F)cc(F)cc2C1	1.4 (active)
CCCCc1ncc(/C=C(\Cc2cccs2)C(=O)O)n1Cc1ccc(C(=O)O)cc1	0.9
C=C1C[C@@]23CC[C@H]4[C@@](C)(CCC[C@@]4(C)C(=O)O)[C@@H]2CC[C@]1(O)C3	0.9
O=C(O)[C@H](CC(=O)N1C[C@H]2CCCC[C@H]2C1)Cc1ccccc1	1.2
O=C(O)Cc1c[nH]c2ccc(O)cc12	1.1
CCCCCC(O)CCCC(=O)O (stereo not given)	1
O=C(O)c1cccc(-c2ccc(-c3cn(C(=O)N4CCCCC4Cc4ccccc4)nn3)cc2)c1 (stereo not given)	1
NS(=O)(=O)c1cc2c(cc1Cl)NC=NS2(=O)=O	0.9
CCCCC[C@H](CC(=O)NO)C(=O)N[C@H](C(=O)N1CCC[C@H]1CO)C(C)C	1.2
CCCOC(=O)c1c(-c2ccccc2)nc(CC)c(C(=O)SCC)c1CCC	1.5 (active)
COc1cccc(NC(=O)/C=C/c2ccc(Cl)cc2)c1	1.1
Cc1cc(C)c(S(=O)(=O)N(CCc2cccc(Br)c2)Cc2ccc(-c3cccc(S(C)(=O)=O)c3)cc2)c(C)c1	1.8 (active)
Cc1cc(O)c2c(c1)C(=O)c1cc(O)cc(O)c1C2=O	1.3 (active)
CN1CCN(C2=Nc3ccccc3Oc3ccc(Cl)cc32)CC1	1.3 (active)
CCN(CC)CCNC(=O)c1cc(S(C)(=O)=O)ccc1OC	0.9
NC(=O)c1cc[n+](CC2=C(C(=O)O)N3C(=O)[C@@H](NC(=O)[C@@H](c4ccccc4)S(=O)(=O)[O-])[C@H]3SC2)cc1	0.8
COc1cc(CNC(=O)CCCCCCC(C)C)ccc1O	0.7 (active)
CCCCCCCCCCCCCCCC(=O)OC(CC(=O)O)C[N+](C)(C)C (stereo not given)	1.3 (active)

Structure (SMILES)	fold change permeability
C=CCNc1ncnc2ccc(Br)cc12	1.2
O=C(O)C1=CCNCC1	1
N[C@H](CO)C(=O)O	0.8
NC(=O)C(c1ccccc1)(c1ccccc1)[C@@H]1CCN(CCc2ccc3c(c2)CCO3)C1	0.8
CN1CCC(=C2c3ccccc3CC(=O)c3sccc32)CC1	1.4 (active)
O=C(O)c1cc([N+](=O)[O-])ccc1NCCCc1ccccc1	1
COC(=O)C(C)(N)Cc1ccc(O)cc1 (stereo not given)	0.8
N#C/C(=C\c1ccc(O)c(O)c1)C(=O)c1ccc(O)c(O)c1	1.8 (active)
CC(=O)O[C@H]1C[C@@H]2CC[C@@H]3[C@H](CC[C@@]4(C)[C@H]3C[C@H]([N+]3(C)CCCCC3)[C@@H]4OC(C)=O)[C@@]2(C)C[C@@H]1[N+]1(C)CCCCC1	1
CC(=O)NNC(=O)N1Cc2ccccc2Oc2ccc(Cl)cc21	0.7 (active)
COc1ccc(CC(C)NCC(O)c2ccc(O)c(NC=O)c2)cc1 (stereo not given)	0.9
CC(=O)Oc1cc(C(C)C)c(OCCN(C)C)cc1C	0.8
Nc1ncnc2c1nc(Br)n2C1OC2COP(=O)(O)O[C@@H]2C1O (stereo not given in full)	1
CCCNC(C)C(=O)Nc1ccccc1C (stereo not given)	1
COc1ccccc1N1CCN(CCCCN2C(=O)c3ccccc3C2=O)CC1	0.9
Cc1cc(N2C[C@@H](C)N[C@@H](C)C2)ncc1-c1ccc(-c2nc3c(ccn3C)c(=O)[nH]2)cc1	1.3 (active)
O=C(O)C1CCCNC1 (stereo not given)	1.3 (active)
CNCCCC12CCC(c3ccccc31)c1ccccc12	0.9
CN=c1nc(-c2ccccc2)n(-c2ccccc2)s1	2.1 (active)
CCCCCCC(=O)OC1CC(C)(C)NC(C)(C)C1	0.9
Cn1c(=O)c2[nH]c(-c3ccccc3)nc2n(C)c1=O	1.1
CCOC(=O)c1ccc(C#Cc2ccc3c(c2)C(C)(C)CCS3)nc1	2.1 (active)
N=C1CCCN1Cc1[nH]c(=O)[nH]c(=O)c1Cl	1.6 (active)
CCCN(CCC)C(=O)C(CCC(=O)O)NC(=O)c1ccccc1 (stereo not given)	0.7 (active)
C[C@@H](O[C@H]1OCCN(Cc2n[nH]c(=O)[nH]2)[C@H]1c1ccc(F)cc1)c1cc(C(F)(F)F)cc(C(F)(F)F)c1	1.4 (active)
COc1cc2nc(N(C)CCCNC(=O)C3CCCO3)nc(N)c2cc1OC (stereo not given)	1
CC[N+](CC)(CC)CC(=O)Nc1c(C)cccc1C	1.5 (active)

Structure (SMILES)	fold change permeability
COCc1nc2c([nH]1)c(=O)n(C)c(=O)n2CC(C)C	0.8
CN(C)C/C=C(/c1ccc(Br)cc1)c1cccnc1	1.7 (active)
CC(=O)OC(C)C[N+](C)(C)C (stereo not given)	1
O=C1Nc2ccc(I)cc2/C1=C/c1cc(Br)c(O)c(Br)c1	0.7 (active)
O=Nc1c(-c2c(O)[nH]c3cc(Br)ccc23)[nH]c2ccccc12	1.2
CN(C)C(=O)Nc1cccc(-c2ccc(N(C)C)cc2)c1	1.1
CC(O)C(O)[C@H]1CNc2nc(N)[nH]c(=O)c2N1 (stereo not given in full)	1.4 (active)
N[C@@H](Cn1ccc(=O)c(O)c1)C(=O)O	1.8 (active)
NC(N)=NC(N)=Nc1ccccc1	0.9
CC(=O)OCC(CCn1cnc2cnc(N)nc21)COC(C)=O	0.9
C[C@H]1C[C@H]2[C@@H]3CCC4=CC(=O)C=C[C@]4(C)[C@@]3(Cl)[C@@H](O)C[C@]2(C)[C@@]1(O)C(=O)CO	1.2
O=C(Nc1ccccc1)c1cc([N+](=O)[O-])ccc1Cl	1.5 (active)
CCCNC(=O)NS(=O)(=O)c1ccc(Cl)cc1	0.9
NCCCCCC(=O)O	1.1
C[C@]12CCC(=O)C=C1CC[C@@H]1[C@@H]2CC[C@@]2(C)[C@H]1CC[C@]2(O)C(=O)CO	1.1
Nc1ncnc2c1ncn2[C@@H]1O[C@H](COP(=O)(O)OP(=O)(O)OP(=O)(O)OP(=O)(O)OC[C@@H]2O[C@H](n3cnc4c(N)ncnc43)C(O)[C@@H]2O)[C@H](O)C1O (stereo not given in full)	1
COc1cc2nc(N3CCCN(C)CC3)nc(NC3CCN(Cc4ccccc4)CC3)c2cc1OC	2.2 (active)
Nc1nc2c(cnn2CCc2ccccc2)c2nc(-c3ccco3)nn12	0.7 (active)
Cc1ccc(=O)n(-c2ccccc2)c1	1
O=C(O)Cn1c(C(=O)Nc2nc(-c3ccccc3Cl)cs2)cc2ccccc21	1.3 (active)
C[N+](C)(C)CCOC(=O)CCC(=O)OCC[N+](C)(C)C	0.9
Clc1ccc2c(c1)C(N1CCNCC1)=Nc1ccccc1O2	1.2
COC(=O)C1=C(C)NC(C)=C(C(=O)OCCN(C)Cc2ccccc2)C1c1cccc([N+](=O)[O-])c1 (stereo not given)	1
C=CCN1CCc2cc(O)c(O)cc2C(c2ccccc2)C1 (stereo not given)	0.7 (active)
